# Measured values as given in the supplement of paper PMC10849652.
# Targets with a hit are over-represented here; the source holds about 7,900 in all. About 0.6% of all pairs of compound and target were hits. Unmarked numbers belong to inactive results.
# Assays:
# Assay in all cases: log2 fold change, soluble protein after heating vs DMSO (PISA); higher = thermal stabilisation; K562 cells, 10 uM, 30 min; active = over 0.2 and 3.5 SD of the protein, either way, in both replicates (recomputed)
# [1] = compound: CC1=C(C=C(C=C1)NC(=O)C2=CC(=CC=C2)C(C)(C)C#N)NC3=CC4=C(C=C3)N=CN(C4=O)C
# Summary of the method: (§1)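 K562 cells at 2×10^6 cells/mL were treated for 30 min with 10 μM compound, and aliquots were heated for 3 min over 48°C-58°C before pooling. Extraction used PBS with 0.5% NP-40 at 4°C, and soluble protein was the supernatant after 21,000xg for 90 min, measured by TMTpro 16plex LC-MS/MS with channel sums equalised. Thermal stability values, relative to control samples and from duplicates, are log2 fold changes.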
# [2] = compound: CC1=C(C=C(C=C1)NC(=O)C2=CC(=CC=C2)N(C)C)NC(=O)C3=CC=C(C=C3)O
# Summary of the method: as §1
# [3] = compound: CC1=CC=C(C=C1)SC2=C3C=C(SC3=CN=C2)C(=O)N
# Summary of the method: as §1
# [4] = compound: CC1=NC(=CC=C1)C2=C(N=C(N2)C(C)(C)C)C3=CC4=NC=CN=C4C=C3
# Summary of the method: as §1
# Nexturastat A = compound: CCCCN(Cc1ccc(C(=O)NO)cc1)C(=O)Nc1ccccc1 [Nexturastat A]
# Summary of the method: as §1
# vemurafenib = compound: CCCS(=O)(=O)Nc1ccc(F)c(C(=O)c2c[nH]c3ncc(-c4ccc(Cl)cc4)cc23)c1F [vemurafenib]
# Summary of the method: as §1
# [5] = compound: CCCS(=O)(=O)Nc1ccc(F)c(C(=O)c2c[nH]c3ncc(Cl)cc23)c1F
# Summary of the method: as §1
# [6] = compound: CCCc1cc(C)[nH]c(=O)c1CNC(=O)c1cc(-c2ccnc(N3CCN(C)CC3)c2)cc2c1cnn2C(C)C
# Summary of the method: as §1
# givinostat = compound: CCN(CC)Cc1ccc2cc(COC(=O)Nc3ccc(C(=O)NO)cc3)ccc2c1 [givinostat]
# Summary of the method: as §1
# barasertib = compound: CCN(CCCOc1ccc2c(Nc3cc(CC(=O)Nc4cccc(F)c4)[nH]n3)ncnc2c1)CCOP(=O)(O)O [barasertib]
# Summary of the method: as §1
# [7] = compound: CC[C@@H]1C(=O)N(C)c2cnc(Nc3ccc(C(=O)NC4CCN(C)CC4)cc3OC)nc2N1C1CCCC1
# Summary of the method: as §1
# volasertib = compound: CC[C@@H]1C(=O)N(C)c2cnc(Nc3ccc(C(=O)N[C@H]4CC[C@H](N5CCN(CC6CC6)CC5)CC4)cc3OC)nc2N1C(C)C [volasertib]
# Summary of the method: as §1
# [8] = compound: CC[C@H](C)N1C=C(C2=C(C=C(C=C21)C3=CN=C(C=C3)N4CCNCC4)C(=O)NCC5=C(C=C(NC5=O)C)C)C
# Summary of the method: as §1
# epoxomicin = compound: CC[C@H](C)[C@@H](C(=O)N[C@@H]([C@@H](C)O)C(=O)N[C@@H](CC(C)C)C(=O)[C@]1(CO1)C)NC(=O)[C@H]([C@@H](C)CC)N(C)C(=O)C [epoxomicin]
# Summary of the method: as §1
# [9] = compound: CCn1c(C(=O)N(C2CC2)C2CC2)cc2c3c(ncn3C)c(Nc3cc(C)n(C)n3)nc21
# Summary of the method: as §1
# [10] = compound: CCn1cc(-c2ccnc3[nH]c(-c4cccc(CN(C)C)c4)cc23)c(-c2ccc(NC(=O)N(C)C)cc2)n1
# Summary of the method: as §1
# [11] = compound: CN(C)CC(=O)Nc1ccc2[nH]c(=O)c3ccccc3c2c1
# Summary of the method: as §1
# rosiglitazone = compound: CN(CCOC1=CC=C(C=C1)C[C@H]2C(=O)NC(=O)S2)C3=CC=CC=N3 (racemic) [rosiglitazone]
# Summary of the method: as §1
# [12] = compound: CN1C2=C(C3=C1C(=O)N(N=C3)CC4=CC(=CC=C4)N)SC(=C2)S(=O)C
# Summary of the method: as §1
# [13] = compound: CN1CCC(CNc2ccc3ncc(-c4cccc(OC(F)(F)F)c4)n3n2)CC1
# Summary of the method: as §1
# UniProt O95394, sequence (O95394 whole entry, looked up): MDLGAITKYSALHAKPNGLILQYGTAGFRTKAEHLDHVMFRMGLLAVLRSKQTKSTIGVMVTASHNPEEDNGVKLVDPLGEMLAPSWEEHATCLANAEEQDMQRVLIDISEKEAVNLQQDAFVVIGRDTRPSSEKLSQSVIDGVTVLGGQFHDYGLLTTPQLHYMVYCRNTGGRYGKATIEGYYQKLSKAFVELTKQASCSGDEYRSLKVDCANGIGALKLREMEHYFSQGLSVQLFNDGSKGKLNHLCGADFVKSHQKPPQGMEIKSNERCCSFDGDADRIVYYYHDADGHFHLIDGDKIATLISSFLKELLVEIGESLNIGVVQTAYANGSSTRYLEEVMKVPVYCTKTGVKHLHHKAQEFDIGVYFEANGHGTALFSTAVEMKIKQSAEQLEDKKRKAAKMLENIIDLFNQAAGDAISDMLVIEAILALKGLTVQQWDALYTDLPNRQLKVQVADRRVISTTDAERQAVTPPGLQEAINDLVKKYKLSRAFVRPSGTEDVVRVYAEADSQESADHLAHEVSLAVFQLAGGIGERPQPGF
# UniProt Q9BRX2, sequence (Q9BRX2 whole entry, looked up): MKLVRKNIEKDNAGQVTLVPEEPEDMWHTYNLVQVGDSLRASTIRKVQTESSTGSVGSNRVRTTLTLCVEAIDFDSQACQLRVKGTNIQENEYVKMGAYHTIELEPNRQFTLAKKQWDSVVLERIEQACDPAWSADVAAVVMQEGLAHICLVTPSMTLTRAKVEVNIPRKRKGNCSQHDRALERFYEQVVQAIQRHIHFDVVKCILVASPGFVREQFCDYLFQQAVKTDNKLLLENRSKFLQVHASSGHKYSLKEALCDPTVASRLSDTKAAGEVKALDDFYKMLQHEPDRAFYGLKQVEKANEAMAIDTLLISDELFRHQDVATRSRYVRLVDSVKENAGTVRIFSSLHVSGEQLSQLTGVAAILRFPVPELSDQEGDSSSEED
# UniProt Q8NAV1, sequence (Q8NAV1 whole entry, looked up): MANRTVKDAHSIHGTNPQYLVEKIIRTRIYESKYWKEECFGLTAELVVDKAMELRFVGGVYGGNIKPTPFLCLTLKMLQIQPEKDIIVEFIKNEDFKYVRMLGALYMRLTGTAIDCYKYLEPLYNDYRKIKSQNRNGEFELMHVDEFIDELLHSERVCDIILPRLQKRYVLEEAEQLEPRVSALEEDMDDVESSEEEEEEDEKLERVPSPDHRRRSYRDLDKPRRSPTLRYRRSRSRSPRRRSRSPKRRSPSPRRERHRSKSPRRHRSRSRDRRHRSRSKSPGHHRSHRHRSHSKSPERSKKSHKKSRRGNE
# UniProt Q15257, sequence (Q15257 whole entry, looked up): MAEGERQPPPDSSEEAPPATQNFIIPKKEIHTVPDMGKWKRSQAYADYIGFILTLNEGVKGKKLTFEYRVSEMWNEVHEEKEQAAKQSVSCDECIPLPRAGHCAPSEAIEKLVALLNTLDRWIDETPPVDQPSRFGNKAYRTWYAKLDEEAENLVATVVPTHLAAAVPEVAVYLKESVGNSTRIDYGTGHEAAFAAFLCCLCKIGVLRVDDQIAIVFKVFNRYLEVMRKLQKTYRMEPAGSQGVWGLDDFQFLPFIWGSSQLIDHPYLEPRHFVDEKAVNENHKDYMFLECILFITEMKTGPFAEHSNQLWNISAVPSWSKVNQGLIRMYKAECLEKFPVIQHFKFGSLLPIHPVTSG
# UniProt O00408, sequence (O00408 whole entry, looked up): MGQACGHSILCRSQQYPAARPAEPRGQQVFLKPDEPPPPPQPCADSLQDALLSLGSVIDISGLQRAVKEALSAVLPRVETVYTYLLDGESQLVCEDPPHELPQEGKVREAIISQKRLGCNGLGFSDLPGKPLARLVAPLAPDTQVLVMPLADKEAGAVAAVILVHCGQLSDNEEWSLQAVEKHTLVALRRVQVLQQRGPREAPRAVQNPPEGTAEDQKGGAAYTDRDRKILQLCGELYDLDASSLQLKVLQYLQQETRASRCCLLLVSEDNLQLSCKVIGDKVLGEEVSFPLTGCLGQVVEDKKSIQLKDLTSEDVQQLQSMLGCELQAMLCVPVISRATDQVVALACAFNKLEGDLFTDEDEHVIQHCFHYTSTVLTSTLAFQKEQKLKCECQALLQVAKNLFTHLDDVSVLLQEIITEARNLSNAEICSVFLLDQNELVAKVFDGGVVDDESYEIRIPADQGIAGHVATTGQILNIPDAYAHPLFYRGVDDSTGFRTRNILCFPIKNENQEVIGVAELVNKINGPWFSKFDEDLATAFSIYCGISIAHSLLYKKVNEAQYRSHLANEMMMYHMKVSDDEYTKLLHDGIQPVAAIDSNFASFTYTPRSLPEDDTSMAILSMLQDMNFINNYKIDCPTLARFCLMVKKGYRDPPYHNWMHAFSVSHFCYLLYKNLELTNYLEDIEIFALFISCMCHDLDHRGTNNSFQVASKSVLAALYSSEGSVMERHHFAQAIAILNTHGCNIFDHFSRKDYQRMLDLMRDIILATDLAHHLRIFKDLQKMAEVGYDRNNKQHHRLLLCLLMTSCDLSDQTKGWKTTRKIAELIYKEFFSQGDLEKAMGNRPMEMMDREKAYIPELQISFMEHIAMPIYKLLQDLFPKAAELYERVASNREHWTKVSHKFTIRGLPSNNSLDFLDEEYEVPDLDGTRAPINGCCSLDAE
# UniProt P49642, sequence (P49642 whole entry, looked up): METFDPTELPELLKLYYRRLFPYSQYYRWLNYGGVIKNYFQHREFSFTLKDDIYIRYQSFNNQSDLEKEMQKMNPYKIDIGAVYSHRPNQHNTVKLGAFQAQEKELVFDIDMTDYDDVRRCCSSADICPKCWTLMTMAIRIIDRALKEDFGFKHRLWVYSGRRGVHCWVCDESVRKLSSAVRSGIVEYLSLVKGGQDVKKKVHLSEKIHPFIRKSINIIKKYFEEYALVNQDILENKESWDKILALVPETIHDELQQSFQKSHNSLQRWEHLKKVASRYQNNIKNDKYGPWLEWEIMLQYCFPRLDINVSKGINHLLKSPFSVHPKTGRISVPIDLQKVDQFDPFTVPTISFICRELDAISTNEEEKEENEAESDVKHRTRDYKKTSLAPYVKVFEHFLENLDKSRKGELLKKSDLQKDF
# UniProt Q15185, sequence (Q15185 whole entry, looked up): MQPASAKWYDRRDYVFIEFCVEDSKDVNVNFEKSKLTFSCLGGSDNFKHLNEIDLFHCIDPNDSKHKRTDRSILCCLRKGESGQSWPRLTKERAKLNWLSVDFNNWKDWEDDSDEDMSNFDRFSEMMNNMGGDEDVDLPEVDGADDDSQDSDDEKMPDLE
# UniProt O75400, sequence (O75400 whole entry, looked up): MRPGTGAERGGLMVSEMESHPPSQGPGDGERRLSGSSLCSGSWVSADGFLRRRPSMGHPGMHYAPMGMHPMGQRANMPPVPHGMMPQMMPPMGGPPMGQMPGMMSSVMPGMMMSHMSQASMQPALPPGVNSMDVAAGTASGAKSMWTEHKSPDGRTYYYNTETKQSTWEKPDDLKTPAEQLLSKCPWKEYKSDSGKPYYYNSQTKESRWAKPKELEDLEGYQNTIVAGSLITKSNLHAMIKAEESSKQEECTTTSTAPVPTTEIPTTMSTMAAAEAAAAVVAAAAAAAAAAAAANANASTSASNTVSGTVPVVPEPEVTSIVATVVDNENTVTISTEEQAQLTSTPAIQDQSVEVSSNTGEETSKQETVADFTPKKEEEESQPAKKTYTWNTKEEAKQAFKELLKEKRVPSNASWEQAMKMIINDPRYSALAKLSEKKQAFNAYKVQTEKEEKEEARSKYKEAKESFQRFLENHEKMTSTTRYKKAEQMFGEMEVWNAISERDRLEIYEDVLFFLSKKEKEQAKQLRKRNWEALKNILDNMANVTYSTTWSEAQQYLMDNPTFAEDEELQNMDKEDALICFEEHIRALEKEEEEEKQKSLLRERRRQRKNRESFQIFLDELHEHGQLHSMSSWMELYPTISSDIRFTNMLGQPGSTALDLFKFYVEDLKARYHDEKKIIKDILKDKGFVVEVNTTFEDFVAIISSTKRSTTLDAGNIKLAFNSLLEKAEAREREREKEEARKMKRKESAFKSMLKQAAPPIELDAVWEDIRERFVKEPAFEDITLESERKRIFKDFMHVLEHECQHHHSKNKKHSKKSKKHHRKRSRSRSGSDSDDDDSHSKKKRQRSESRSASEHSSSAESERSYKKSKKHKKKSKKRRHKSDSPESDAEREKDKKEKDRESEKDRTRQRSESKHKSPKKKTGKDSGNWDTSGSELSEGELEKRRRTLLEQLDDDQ
# UniProt P53609, sequence (P53609 whole entry, looked up): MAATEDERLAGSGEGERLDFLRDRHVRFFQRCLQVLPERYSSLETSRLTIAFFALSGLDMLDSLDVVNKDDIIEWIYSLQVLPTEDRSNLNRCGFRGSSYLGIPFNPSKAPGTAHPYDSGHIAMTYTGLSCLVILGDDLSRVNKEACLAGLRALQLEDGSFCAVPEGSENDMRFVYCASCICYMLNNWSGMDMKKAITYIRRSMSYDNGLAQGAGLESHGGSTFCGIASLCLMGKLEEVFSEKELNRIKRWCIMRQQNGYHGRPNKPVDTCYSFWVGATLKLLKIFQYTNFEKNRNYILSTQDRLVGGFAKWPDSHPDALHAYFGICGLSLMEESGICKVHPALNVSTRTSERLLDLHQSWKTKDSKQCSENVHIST
# UniProt P48426, sequence (P48426 whole entry, looked up): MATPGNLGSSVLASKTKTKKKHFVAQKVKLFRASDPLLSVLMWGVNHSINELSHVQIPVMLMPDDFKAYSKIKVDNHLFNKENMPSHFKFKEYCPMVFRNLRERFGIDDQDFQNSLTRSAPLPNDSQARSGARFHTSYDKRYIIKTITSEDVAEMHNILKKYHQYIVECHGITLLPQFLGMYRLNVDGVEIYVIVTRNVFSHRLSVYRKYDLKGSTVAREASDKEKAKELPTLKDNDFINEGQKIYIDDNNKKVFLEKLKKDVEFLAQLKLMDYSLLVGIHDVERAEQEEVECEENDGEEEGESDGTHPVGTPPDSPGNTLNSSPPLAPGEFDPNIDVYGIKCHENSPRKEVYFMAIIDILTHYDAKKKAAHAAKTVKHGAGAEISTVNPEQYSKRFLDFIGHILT
Target,log2 fold change [1],log2 fold change [2],log2 fold change [3],log2 fold change [4],log2 fold change (Nexturastat A),log2 fold change (vemurafenib),log2 fold change [5],log2 fold change [6],log2 fold change (givinostat),log2 fold change (barasertib),log2 fold change [7],log2 fold change (volasertib),log2 fold change [8],log2 fold change (epoxomicin),log2 fold change [9],log2 fold change [10],log2 fold change [11],log2 fold change (rosiglitazone),log2 fold change [12],log2 fold change [13]
PRIM1 (UniProt P49642),0.02,-0.083,0.061,-0.004,0.162,0.042,0.1,0.074,0.031,0.056,-0.097,-0.249,0.093,0.088,-0.072,-0.018,0.117,0.048,0.052,-0.12
PRPF40A (UniProt O75400),0.016,0,0.022,0.018,-0.051,0.109,0.02,0.073,0.156,0,-0.036,-0.216,0.089,0.022,-0.096,0.065,0.036,0.041,0.074,-0.04
PRPF38A (UniProt Q8NAV1),0.005,-0.023,-0.058,0.017,0.019,-0.118,-0.089,0.065,0.005,-0.024,-0.029,-0.016,0,0.048,-0.011,0.031,0.051,0.031,-0.037,-0.081
PGGT1B (UniProt P53609),-0.062,0.006,0.002,0.035,-0.073,-0.022,-0.023,-0.025,0.009,0.035,0.056,0.098,0.004,-0.011,0.031,-0.026,-0.009,0.032,-0.101,-0.008
PGM3 isoform 4 (UniProt O95394),0.013,-0.073,0.021,0.04,-0.01,0.017,0.04,0.008,-0.044,0.017,0.003,0.052,0.092,0.014,-0.034,-0.038,0.026,0.066,-0.084,-0.235 (active)
PIP4K2A (UniProt P48426),-0.027,-0.061,0.017,-0.005,-0.051,-0.044,0.004,-0.01,-0.052,0.022,0.602 (active),0.768 (active),-0.055,0.018,-0.049,-0.052,-0.021,-0.009,0.04,0.114
PTGES3 (UniProt Q15185),0.039,-0.073,0.044,0.078,-0.046,0.032,0.111,0.034,0.026,0.064,-0.21,-0.504 (active),0.096,0.041,0,-0.11,0.049,0.048,-0.045,-0.134
PDE2A (UniProt O00408),-0.041,0.007,0.041,-0.019,-0.054,0.013,0.036,-0.012,-0.043,0.011,-0.031,-0.107,0.016,-0.087,0.061,-0.082,0.027,-0.004,0,-0.091
PDCD2L (UniProt Q9BRP1),-0.001,-0.104,0.052,0.068,0,-0.038,0.079,0.045,-0.088,0.069,-0.201,-0.435 (active),0.017,0.07,-0.107,-0.171,0.038,0.018,-0.038,-0.073
PLCG1 isoform 2 (UniProt P19174),0.045,-0.011,0.039,-0.012,0.019,0.003,0.079,-0.019,-0.013,0.031,-0.031,-0.25,0.05,0.014,-0.097,-0.187,0.085,0.09,0.083,-0.412 (active)
PTPA (UniProt Q15257),0.001,-0.01,0.004,0.014,-0.006,0.044,-0.017,-0.046,-0.005,-0.007,-0.007,0.004,-0.012,0.051,-0.017,-0.06,-0.002,0.008,-0.072,-0.009
PELO (UniProt Q9BRX2),-0.005,-0.051,0.042,-0.039,0.161,-0.13,0.007,0.055,0.192,0.045,-0.017,-0.387,0.09,-0.058,-0.068,0.007,-0.017,0.085,0.138,-0.312
